Hits are enriched below; roughly 5.5% of the tested compounds scored in any of these assays.
ELG1 repair inh: blocks ELG1-dependent DNA repair in HEK293T cells; HEK293T ELG1-luciferase reporter, luminescence, 16 h; DNA damage induced by 5-fluorouridine; Potency, µM (top dose mostly 46.1 µM), for inactives: at the top dose activity change, negative = inhibition, usual class: inhibitors; 2.3% of 330,000 active; also: potency is read from the fitted curve at half-maximal effect; nearly all actives have a fitted effect of over 55% in size
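Luminescence from the luciferase reporter, measured 30 min after ONE-Glo reagent at room temperature, was the read-out. Beforehand, 2,000 cells per well were exposed for 16 hr at 37 °C to 5-fluorouridine together with compound or vehicle.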
Giardia kill: Giardia lamblia killing. Giardia lamblia trophozoite viability. activity change, % at 7.66 µM, hits read low. 0.15% of 340,000 active. AID 540267; in the data active = activity change below about -80%; inconclusive = between about -30% and that limit;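 also: parasites exposed to compound for two days anaerobically before the ATP read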
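Killing of trophozoites was scored by loss of ATP luminescence after a 48 hrs anaerobic exposure to compounds at 37 deg C, using 100 cells per well.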
Sfp PPTase inh: Sfp phosphopantetheinyl transferase inhibition. Q9F4F7. Biochemical Sfp PPTase activity, qHTS. Potency, µM, for the others: largest response in the series, negative = inhibition, actives largely listed as inhibitors. 3.5% of 310,000 active. AID 1490;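 also: the enzyme is Sfp with the accession as filed and its product quenches rhodamine fluorescence; potency is read from the fitted curve at half-maximal effect; 0% = enzyme reaction without inhibitor and -100% = no enzyme wells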
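Compounds were incubated with enzyme (final 15 nM) for 15 min at room temperature before substrate addition started the reaction. Fluorescence at 525 nm excitation, 598 nm emission was recorded immediately and after 30 minutes.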
FBPA coupling cs: counter-screen for Giardia aldolase inhibitors: coupling enzyme system; coupling enzyme system counterscreen, AmpLite Red fluorescence; activity change, negative = inhibition, % at 58.2 µM, hits read low; 0.67% of 290,000 active; AID 2472; in the data active = activity change below about -30%
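Counterscreen lacking aldolase: glyceraldehyde-3-phosphate coupling-enzyme reagent preincubated 10 min at RT with compound (at 57.5 uM final), then substrate/coupling system with AmpLite Red added; fluorescence read at 525/598 nm after 20 min RT.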
Active calls of the source: *; ? = inconclusive; · = no result given. Unless noted, calls follow the shape of the dose curve; as a rule, active = well fitted curve in the direction sought with a large enough effect; inconclusive = small, poorly fitted or top-dose-only effect, or another doubt; inactive = no such curve, though single readings can be large; an effect the other way counts as inactive or inconclusive. Unless noted, % is scaled to controls: 0 for no effect and ±100 for the full control effect.

SMILES | ELG1 repair inh | Giardia kill | Sfp PPTase inh | FBPA coupling cs
CC(=O)N(C)c1ccc(OCC(O)Cn2c3ccc(Cl)cc3c3cc(Cl)ccc32)cc1 (stereo not given) | 18µM* | 4 | -5% | -1
C=CCN1c2ccccc2[C@]23C[C@@H](C(=O)OC)N(S(=O)(=O)c4ccc(C)cc4)C2=NC(C(=O)OC)=C(C(=O)OC)[C@H]13 | · | · | -8% | -5
COc1cc(OC)c(C(=O)OCC(=O)Nc2nnc(-c3ccccc3)o2)cc1OC | 4% | -7 | · | ·
CC(=O)c1ccc(-c2cccc([C@H]3[C@@H]4C=CC[C@@H](C)[C@@H]4C(=O)N3Cc3ccccc3)c2)cc1 | ? | 6 | -19% | -1
COc1cc2ccccc2cc1C(=O)N1CCN(c2ccccc2O)CC1 | -15% | -7 | · | ·
COc1cccc(CNC(=O)C23CN(Cc4ccccc4)CC2C(c2ccc([N+](=O)[O-])cc2)=NO3)c1 (stereo not given) | ? | 10 | 7% | 0
CCN(CC)CCOc1cccc(C(C)C)c1 | -1% | -8 | -6% | 0
COc1ccccc1NC(=O)C1=C(C)NC(=O)NC1c1ccccc1[N+](=O)[O-] (stereo not given) | ? | 0 | 3.5µM* | -41*
COc1ccccc1NC(=O)c1cc(-c2cc(OC)c(OC)c(OC)c2)nc2ccccc12 | ? | 20 | 2% | -1
CC(C)C(=O)NC(=S)Nc1ccc(S(=O)(=O)NC2CCCCC2)cc1 | 12µM* | -14 | -3% | ·
Cc1nn(C)c(Sc2ccccc2N)c1[N+](=O)[O-] | ? | -1 | 3.5µM* | 0
Cc1ccc(NC(=O)CSc2nncn2N)cc1C | -4% | -17 | 21% | 0
CC(C)C1C(C#N)=C(N)SC(N)=C1C#N | ? | 2 | ? | -8
C=CCn1c(=NC(=O)c2cc(-c3cccs3)nc3ccccc23)sc2cc(S(N)(=O)=O)ccc21 | 18µM* | -7 | 7% | 0
COCCN1CCC(CNCc2cn[nH]c2-c2ccc(C)c(C)c2)C1 (stereo not given) | -8% | -29 | 8% | 1
Cc1cc(C)c(S(=O)(=O)Nc2ccc(O)cc2)cc1C | -8% | 3 | 2% | -1
CCn1c(=O)c(C(=O)CN2CCN(S(=O)(=O)c3cc(C)ccc3C)CC2)c(N)n(Cc2ccccc2)c1=O | 6.5µM* | 5 | 5% | 0
Cc1cccc(NC(=O)c2sc3nc(-c4ccc(F)cc4)cn3c2C)n1 | 13% | 8 | 50µM* | 1
OC(c1ccccc1)C(Nc1ccccn1)c1ccccc1 (stereo not given) | · | -14 | · | ·
Cc1cccc(N(Cc2ccccc2)C(=O)CSC(C)C(=O)Nc2cc(C)on2)c1 (stereo not given) | 4% | 6 | · | ·
CCc1nnc(NC(=O)CSc2nnc(CSc3nc(C)cc(C)n3)o2)s1 | 0% | 5 | 50µM* | -1
COc1ccc(NC(=O)Cc2nnc(SCC(=O)c3ccccc3)n2C)cc1 | 16% | 1 | 11% | 1
O=C(O)c1ccc(NC2=C(N3CCOCC3)C(=O)c3ccccc3C2=O)cc1 | 1% | 14 | -2% | -28
CCOC(=O)N1CCN(c2ncnc3c2[nH]c2ccc(F)cc23)CC1 | 12µM* | 3 | 19% | -3
CC(C)NC(=O)c1ccc(COc2cc(Cl)ccc2Cl)o1 | ? | -12 | 1% | 0
COc1ccccc1/C=C/C=N/n1c(-c2ccc(Cl)cc2)n[nH]c1=S | ? | -6 | 35µM* | 0
CCc1cc2c(=O)n(Cc3ccco3)c(SCC(=O)N(C)C3CCS(=O)(=O)C3)nc2s1 (stereo not given) | 1% | -8 | 7.9µM* | -1
N#CCSc1n[nH]c2nc3c(c(=O)n12)C1(CCCC1)Cc1ccccc1-3 | ? | -7 | 89µM* | 7

Bioassay records from PubChem BioAssay.
